A selection: hits, their analogues and other compounds. The true share with any hit is near 4.6%.
D1 agonist = human D1 receptor agonism | P21728 | HEK293 T-REx D1 cells, calcium flux, agonist mode | activation, % at 2 µM | hit rate 1% among 360,000; note: 0% is about no effect
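Inducible HEK293 T-REx D1 cells, force-coupled to calcium signalling, were plated at 4000 cells/well with tetracycline and held overnight at 30 C. After no-wash calcium dye loading, compound-evoked calcium rise over 180 s flagged agonists.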
TRHR ag = activates the human TRH receptor; P34981; TRHR cells, calcium flux fluo-8, FDSS agonist mode; activation, % at 2 µM; hit rate 0.18% among 360,000; note: 0% is about no effect
Target sequence (P34981 whole entry, looked up): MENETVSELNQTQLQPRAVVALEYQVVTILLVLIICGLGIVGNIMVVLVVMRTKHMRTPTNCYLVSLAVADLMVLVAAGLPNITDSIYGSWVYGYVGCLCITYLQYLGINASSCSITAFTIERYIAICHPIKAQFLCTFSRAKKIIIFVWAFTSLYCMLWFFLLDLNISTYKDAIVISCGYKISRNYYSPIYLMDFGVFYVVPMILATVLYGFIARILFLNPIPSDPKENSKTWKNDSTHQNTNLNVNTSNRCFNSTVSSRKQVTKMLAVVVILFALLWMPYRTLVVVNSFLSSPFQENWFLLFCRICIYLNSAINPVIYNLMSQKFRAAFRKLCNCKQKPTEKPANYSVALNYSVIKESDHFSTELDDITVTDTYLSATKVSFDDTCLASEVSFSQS
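TRHR-expressing cells loaded with fluo-8 calcium dye; 23 nL library compound pin-transferred, kinetic FDSS fluorescence (Ex 480/Em 530) recorded about 180 s for agonist-induced calcium release, before a 10 nM TRH EC20 addition for potentiator mode.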
D1 potentiator = potentiators of human D1 dopamine receptor | HEK293 TREx D1 cells, calcium flux, dopamine EC20 potentiation | AID 504651 | P21728 | hit rate 0.036% among 360,000 | potentiation, % at 10 µM; in the data active = potentiation above about 30%; note: 0% is about no effect
TRHR PAM = allosteric enhancers of human TRH receptor. P34981. TRHR cells, fluo-8 calcium fluorescence, EC20 TRH enhancement. enhancement, % at 2 µM. hit rate 0.66% among 360,000. AID 493056; in the data active = enhancement above about 30%; note: 0% is about no effect
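TRHR-expressing cells loaded with fluo-8 calcium dye were read kinetically (ex 480/em 530) during compound addition, then stimulated with an EC20 of TRH (10 nM final). Enhancement of the Gq-mediated intracellular calcium response was scored.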
D1 antagonist = human D1 dopamine receptor antagonism; HEK293 TREx D1 cells, calcium flux, dopamine EC80; hits give low values; AID 504652; activity change, negative = inhibition, % at 10 µM; hit rate 3.2% among 360,000; in the data active = activity change below about -30%; note: % is set by controls: 0 for no effect and ±100 for the full control effect
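After overnight tetracycline induction at 30 C, force-coupled D1 HEK293 cells took up a no-wash calcium dye at room temperature. Compounds were added and monitored 180 s, and the response to EC80 dopamine was then recorded.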
The depositor's hits bear a star. Cut-off read from the data, not from the text of the source, unless noted: active = activation above about 30%; inactive = the rest.

Screening O=C(Nc1ccc(-c2nc3cc(Cl)ccc3o2)cc1)c1cc(Br)ccc1Cl returned D1 agonist 4.7, TRHR ag -0.5, D1 potentiator -1.2, TRHR PAM 2.5 and D1 antagonist -9.3.
COc1ccc(OCC(O)Cn2c(=N)n(Cc3ccccc3)c3ccccc32)cc1 (stereo unspecified) was read as D1 agonist 48.4*, TRHR ag 0.9, D1 potentiator -19.7, TRHR PAM -1.4 and D1 antagonist -46.0*.
Cc1n[nH]c(=S)n1/N=C/c1ccccc1OCc1ccc(Cl)cc1 was read as D1 agonist 1.7, TRHR ag -1.1, D1 potentiator -2.1, TRHR PAM 0.9 and D1 antagonist -86.8*.
Screening O=C(NC1CC1)c1nc(Cn2ccc([N+](=O)[O-])n2)no1 returned D1 agonist 5.4, TRHR ag -2.1, TRHR PAM 19.8 and D1 antagonist 4.2.
COc1ccc(-c2nn(-c3ccccc3)cc2C(=O)NCCCn2ccnc2)cc1 was read as D1 agonist 1.1, TRHR ag 0.2, D1 potentiator -4.7, TRHR PAM -4.7 and D1 antagonist -37.9*.
Screening c1ccc2c(Nc3nncs3)c3ccccc3nc2c1 returned D1 agonist 0.1, TRHR ag 0.3, D1 potentiator 1.4, TRHR PAM -5.5 and D1 antagonist -9.8.
`CCn1c(=N)n(CC(O)COc2ccccc2)c2ccccc21` (stereo unspecified) gave D1 agonist 3.8, TRHR ag -0.1, D1 potentiator -1.9, TRHR PAM 3.6 and D1 antagonist 9.4.
For CCCC(=O)C1=C(O)C(C(=O)OC)C(C)(C)CC1=NCc1ccccc1 (stereo unspecified) the results were D1 agonist 1.3, TRHR ag 0.0, D1 potentiator -7.2, TRHR PAM -1.7 and D1 antagonist 1.1.
Cc1ccc(NC(=O)CCS(=O)(=O)c2ccc(Br)s2)cc1 was read as D1 agonist 4.0, TRHR ag -1.0, D1 potentiator -8.3, TRHR PAM -1.9 and D1 antagonist -52.7*.
O=C(CCN1C(=O)COc2ccccc21)NCCCN1CCN(c2ccccc2F)CC1 was read as D1 agonist 0.1, TRHR ag 0.6, D1 potentiator -5.0, TRHR PAM -2.9 and D1 antagonist -39.8*.
For CCC(=O)NC(=S)Nc1ccc(NC(=O)c2ccccc2[N+](=O)[O-])cc1 the results were D1 agonist -0.2, TRHR ag 0.2, D1 potentiator -11.3, TRHR PAM -2.0 and D1 antagonist -8.8.
CC(NC(=O)COC(=O)c1ccco1)c1ccccc1 (stereo unspecified) was read as D1 agonist 2.9, TRHR ag -0.1, D1 potentiator -0.8, TRHR PAM 11.0 and D1 antagonist -11.6.
Screening CCCOc1cc(NCc2ccccc2)c2ncn(C(C)C)c2c1 returned D1 agonist 32.8*, TRHR ag 0.4, D1 potentiator 15.5, TRHR PAM 6.3 and D1 antagonist 42.6.
For C[C@@H](NC(=O)c1nc[nH]c1C(=O)NC1CCN(C(=O)OC(C)(C)C)CC1)c1ccccc1 the results were D1 agonist 0.1, TRHR ag -0.2, D1 potentiator 1.9, TRHR PAM -0.3 and D1 antagonist -67.0*.
For COc1ccc(N2CC(NC(=O)c3ccco3)CC2=O)cc1 (stereo unspecified) the results were D1 agonist -1.8, TRHR ag 0.1, D1 potentiator -1.4 and TRHR PAM 3.4.
For CCc1nnc(NS(=O)(=O)c2ccc(NC(=S)NC(=O)/C=C/c3ccc(OC)cc3)cc2)s1 the results were D1 agonist 4.4, TRHR ag 0.1, D1 potentiator -3.2, TRHR PAM 6.8 and D1 antagonist -30.1*.
Screening CC(=O)c1c(C)[nH]c(C(=O)NCc2ccco2)c1C returned D1 agonist 1.6, TRHR ag -0.2, D1 potentiator -8.3, TRHR PAM -0.8 and D1 antagonist -64.5*.
Cc1ccccc1CNS(=O)(=O)c1ccc2c(c1)OCCO2 was read as D1 agonist 20.4, TRHR ag -0.4, D1 potentiator -9.6, TRHR PAM 11.2 and D1 antagonist -32.4*.
CCc1nn(CC(=O)NCCCc2ccccc2)c(=O)c2cc3c(OC)cccc3n12 was read as D1 agonist 0.2, TRHR ag 0.5, D1 potentiator -2.1, TRHR PAM 1.8 and D1 antagonist -8.9.
COc1ccc(C(c2sc3nc(C)nn3c2O)N2CCc3ccccc3C2)cc1 (stereo unspecified) was read as D1 agonist 3.4, TRHR ag -0.1, D1 potentiator -5.2, TRHR PAM -0.8 and D1 antagonist -1.7.
`CCn1ncc(S(=O)(=O)Nc2cccnc2)c1C` gave D1 agonist 2.0, TRHR ag 0.5, D1 potentiator -10.5, TRHR PAM -9.7 and D1 antagonist -41.0*.
For CC(C)(C)c1cc[n+](-c2[nH]c(=O)sc2/C=N/NC([S-])=Nc2ccccc2)cc1 the results were D1 agonist 90.5*, TRHR ag 18.1, D1 potentiator -1.9, TRHR PAM 0.9 and D1 antagonist 4.3.
Screening CCc1c(C)nc2nncn2c1NCc1ccc(Cl)cc1 returned D1 agonist 5.3, TRHR ag 2.5, D1 potentiator -3.1, TRHR PAM -4.9 and D1 antagonist -2.4.
CN1CCN(Cn2cc(/C=C/C(=O)c3ccccc3)c3ccccc32)CC1 was read as D1 agonist 5.7, TRHR ag 1.4, D1 potentiator -5.3, TRHR PAM 3.3 and D1 antagonist -5.4.
`Fc1ccccc1N1CCN(C2CCN(Cc3c[nH]c4ccccc34)CC2)CC1` gave D1 agonist 46.5*, TRHR ag -1.4, D1 potentiator -7.3, TRHR PAM 2.6 and D1 antagonist -7.0.
CCN(CC)C(=O)CSc1nc2cc3c(cc2c(=O)n1CCCC(=O)NCCc1ccc(OC)c(OC)c1)OCO3 was read as D1 agonist 3.6, TRHR ag -1.3, D1 potentiator -12.9, TRHR PAM 2.6 and D1 antagonist 17.0.
For Cc1nc2nc(-c3cccnc3)nn2c(C)c1Cl the results were D1 agonist 1.5, TRHR ag -0.5, D1 potentiator -6.0, TRHR PAM 0.3 and D1 antagonist -12.4.
For Cn1c(C(=O)NCc2ccccc2F)cc2cc(S(=O)(=O)N3CCCCC3)ccc21 the results were D1 agonist 6.5, TRHR ag 0.4, D1 potentiator -3.9, TRHR PAM 0.9 and D1 antagonist 4.6.
`Cn1c(=O)n(C)c2cc(NC(=O)COc3ccc(Cl)cc3)ccc21` gave D1 agonist 17.9, TRHR ag -0.3, D1 potentiator -6.3, TRHR PAM 0.4 and D1 antagonist -32.9*.

High-throughput results deposited in PubChem by National Center for Advancing Translational Sciences (NCATS).
